{
  "source": "PubChem BioAssay AID1347417",
  "about": "(National Center for Advancing Translational Sciences (NCATS), 2020)",
  "note": "Out of some 120,000 compounds screened, about 5,300 (4.4%) were called active. Inconclusive results (about 22%) are left out. Calls follow the shape of the dose curve; as a rule, active = well fitted inhibition curve with a large enough effect; inconclusive = small, poorly fitted or top-dose-only effect; inactive = no such curve, though single readings can be large or run the other way. Many of the other results were omitted from the sample, so actives are more common in it than they were. Potency is read from the fitted curve at half-maximal effect.",
  "data": [
    {"test": "qHTS Primary assay for Inhibitors of Plasmodium falciparum Dd2 growth in vitro; also: nearly all actives have a fitted effect of over 65% in size;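 as to activity, negative = inhibition: plate controls were DMSO vehicle for no effect and reference drug for full effect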", "settings": "P. falciparum Dd2 growth, SYBR Green, 72 h; series mostly up to 28.9 µM; activity, negative = inhibition: at the top concentration", "outline": "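Readout: SYBR Green fluorescence, 485 nm excitation, 535 nm emission, after ~16 h lysis at 37C. Before that, Dd2-infected red cells (2.5% hematocrit) grew 72 h with compound, 29 uM top final concentration.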", "values": [
      {"smiles": "CC(C)C(=O)N1CCC(OC2CCN(Cc3ccccc3)CC2)CC1", "activity, negative = inhibition": "-28.6% (inactive)"},
      {"smiles": "COc1ccc(-c2noc(-c3cccn3CC(=O)Nc3ccccc3)n2)cc1F", "Potency": "1.58 µM (active)"},
      {"smiles": "COc1ccc(OC)c(CNC(=O)C2(c3ccc(NC(C)=O)cc3)CCCCC2)c1", "activity, negative = inhibition": "-23.8% (inactive)"},
      {"smiles": "O=C(N[C@@H]1C[C@H](Cn2cc(CN3CCS(=O)(=O)CC3)nn2)[C@@H](O)[C@H]1O)c1cnccn1", "activity, negative = inhibition": "-2.17% (inactive)"},
      {"smiles": "O=C(c1ccccn1)N1CCC2(CC1)C(=O)Nc1ccccc12", "activity, negative = inhibition": "90.5% (inactive)"},
      {"smiles": "Cc1cc(N2CCN(c3cccc(C(F)(F)F)c3)CC2)n2nc(-c3ccccc3)nc2n1", "activity, negative = inhibition": "20% (inactive)"},
      {"smiles": "COc1ccc(CN2CCC3(Cc4ccccc4CNC3=O)C2)cc1OC", "note": "(configuration not stated)", "activity, negative = inhibition": "-18.3% (inactive)"},
      {"smiles": "O=C(NCc1ccco1)C1CCCN(c2cnn(Cc3ccccc3)c(=O)c2)C1", "note": "(configuration not stated)", "activity, negative = inhibition": "-3.07% (inactive)"},
      {"smiles": "CS(=O)(=O)N1CCC(OC2CCN(C(=O)c3cccc(Cl)c3)CC2)CC1", "activity, negative = inhibition": "22.5% (inactive)"},
      {"smiles": "Cc1ccc(N2Cc3c(NCCCOC(C)C)ncnc3N(C)CC2=O)cc1", "activity, negative = inhibition": "-0.704% (inactive)"},
      {"smiles": "CCOc1ccc(-c2cc3nc(C4CCN(C(=O)OC(C)(C)C)CC4)c(C(=O)Nc4cccc(CC)c4)cn3n2)cc1", "Potency": "7.94 µM (active)"},
      {"smiles": "CCn1c(CN2CCC(C)CC2)nc2cc(NC(=O)c3ccccc3[N+](=O)[O-])ccc21", "Potency": "11.2 µM (active)"},
      {"smiles": "O=C(NC1CC(=O)N(Cc2ccccc2C(F)(F)F)C1)c1ccc[n+]([O-])c1", "note": "(configuration not stated)", "activity, negative = inhibition": "7.21% (inactive)"},
      {"smiles": "COc1ccc(-c2noc(-c3cccn3CC(=O)Nc3cc(Cl)ccc3OC)n2)cc1F", "Potency": "3.98 µM (active)"},
      {"smiles": "COC(=O)c1ccc(NC(=O)c2cccc3c2C(=O)N(C2CCCCC2)C3)cc1", "activity, negative = inhibition": "16.6% (inactive)"},
      {"smiles": "CC1CCCN(Cc2c(O)ccc3c(=O)c(Oc4ccc(C(C)(C)C)cc4)c(C(F)(F)F)oc23)C1", "note": "(configuration not stated)", "Potency": "0.316 µM (active)"},
      {"smiles": "CN(C)c1ccc(NC(=O)CSc2nc(-c3ccco3)cc(C(F)(F)F)n2)cc1", "outcome": "inactive"},
      {"smiles": "O=C(CCc1ccccc1)N1CCCCCC1c1nc(-c2ccccc2)no1", "note": "(configuration not stated)", "activity, negative = inhibition": "-10.1% (inactive)"},
      {"smiles": "CCCS(=O)(=O)N1CC[C@H]2C(=O)NCCCCCCN(Cc3ccncc3)[C@@H]2C1", "activity, negative = inhibition": "23% (inactive)"},
      {"smiles": "CCN1C(=O)COC[C@@H]1C(O)c1ccc(NC(=O)Cc2ccc(OC)cc2)cc1", "note": "(some centres not stated)", "activity, negative = inhibition": "7.62% [at 44.1 µM] (inactive)"},
      {"smiles": "COc1ccc(-c2nc(Cn3c(=O)cc(C)c4c(C)nn(-c5ccccc5)c43)c(C)o2)c(OC)c1", "activity, negative = inhibition": "25.9% (inactive)"},
      {"smiles": "COc1cc(NC(=O)NCC2CCN(Cc3ccc(C)cc3)CC2)cc(OC)c1OC", "activity, negative = inhibition": "-19.3% (inactive)"},
      {"smiles": "COCc1nc(CCNC(=O)CCc2ccccc2)no1", "outcome": "inactive"},
      {"smiles": "CN1CCCN(S(=O)(=O)c2ccccc2)CCC(=O)NCC1", "activity, negative = inhibition": "25.3% (inactive)"},
      {"smiles": "CC(C)(C)C(=O)N1CC[C@@H](CC(=O)O)[C@@H](CCN2CCN(c3cccc(C(F)(F)F)c3)CC2)C1", "outcome": "inactive"},
      {"smiles": "CC(Cn1cncn1)Nc1nc(-c2ccncc2)nc2c1cnn2C", "note": "(configuration not stated)", "activity, negative = inhibition": "-8.69% (inactive)"},
      {"smiles": "Cc1cnc(CCNC(=O)c2cn(C)cn2)n1C1CC1", "activity, negative = inhibition": "-21% (inactive)"},
      {"smiles": "C[S+](=O)([O-])N1CC2ON=C(C(=O)O)C2C1", "note": "(configuration not stated)", "activity, negative = inhibition": "15.9% [at 44.1 µM] (inactive)"},
      {"smiles": "COc1ccccc1N1CCN(S(=O)(=O)CCNC(=O)COc2ccc(F)cc2)CC1", "activity, negative = inhibition": "-1.92% (inactive)"},
      {"smiles": "C[C@@H]1CN(C(=O)c2ccsc2)C[C@H]1c1nc(-c2ccncc2)no1", "activity, negative = inhibition": "11.8% (inactive)"},
      {"smiles": "COc1ccc(C(=O)Nc2ccc(-c3noc([C@@H]4CCCN4Cc4ccc(S(C)(=O)=O)cc4)n3)cn2)cc1", "outcome": "inactive"},
      {"smiles": "CC(C)c1nccn1CCCNc1nc(-c2ccncc2)nc2c1cnn2C", "Potency": "12.6 µM (active)"},
      {"smiles": "CCOCCOC1CCN(C(=O)Cc2cccc(OC)c2)CC1", "activity, negative = inhibition": "7.79% (inactive)"},
      {"smiles": "O=C(c1nc2c(o1)CCN(Cc1ccccc1F)CC2)N1CCOCC1", "activity, negative = inhibition": "-19.4% [at 44.1 µM] (inactive)"},
      {"smiles": "O=C(c1ccccc1)N1CCOc2ccc(CN3CCc4ccccc4C3)cc2C1", "Potency": "7.94 µM (active)"},
      {"smiles": "CN1c2cc(C(=O)NCc3ccccc3Br)ccc2C(=O)N2CCCCC21", "note": "(configuration not stated)", "Potency": "7.08 µM (active)"},
      {"smiles": "O=C(NCc1ccccc1)N1CCN2C(=O)NC[C@H]2C1", "outcome": "inactive; activator; fitted 1.122 uM [at 44.1 µM]"},
      {"smiles": "CCOc1ccccc1NC(=O)N1CCC(n2c(C)cnc2-c2cccnc2)CC1", "outcome": "inactive"},
      {"smiles": "Cc1noc(CC2CCOC3(CCN(C(=O)c4ccc(C#N)cc4)CC3)C2)n1", "note": "(configuration not stated)", "activity, negative = inhibition": "-8.63% (inactive)"},
      {"smiles": "CC1=C[C@@H](CNC(=O)NC(C)C)[C@H](C(C)C)C[C@H]1Cc1nnc(-c2ccncc2)o1", "outcome": "inactive"},
      {"smiles": "Cc1c(Cl)cccc1NC(=O)C1CCCN(C(=O)c2cnn(-c3ccccc3)c2-n2cccc2)C1", "note": "(configuration not stated)", "activity, negative = inhibition": "-11.9% (inactive)"},
      {"smiles": "Cc1cc2nc(NC(=O)c3ccc(S(=O)(=O)N4CCOCC4)cc3)sc2cc1C", "activity, negative = inhibition": "0.325% (inactive)"},
      {"smiles": "CN1CC2(CCN(Cc3cn[nH]c3-c3ccccc3)CC2)CC1C(=O)N1CCOCC1", "note": "(configuration not stated)", "activity, negative = inhibition": "-19.7% (inactive)"},
      {"smiles": "O=C(c1cnc2c(c1)N(Cc1ccccc1)CCC2)N1CC[S+](=O)([O-])CC1", "activity, negative = inhibition": "-8.42% [at 44.1 µM] (inactive)"},
      {"smiles": "COC(=O)c1cnn(-c2ccc(C(=O)Nc3ccc(OC(F)(F)F)cc3)cc2)c1N", "Potency": "1.58 µM (active)"},
      {"smiles": "Cn1nnnc1SCCNCc1ccc(Cl)c(Cl)c1", "activity, negative = inhibition": "-4.54% (inactive)"},
      {"smiles": "O=C1NCc2ccc(-c3cc4c(ccn4Cc4cccnc4)c(C4=CCOCC4)n3)cc21", "outcome": "inactive"},
      {"smiles": "O=C(O)CCn1ncc2cc(OC3CCN(C(=O)C4CCCC4)CC3)ccc21", "outcome": "inactive"},
      {"smiles": "CN(C)C(=O)c1nc(-c2cccnc2)c2ccccn12", "outcome": "inactive"},
      {"smiles": "CC(C)c1noc(-c2cn(C3CCN(C(=O)c4cccc(C#N)c4)CC3)nn2)n1", "activity, negative = inhibition": "-18.1% (inactive)"},
      {"smiles": "O=C(c1ccccn1)N1CCC(N(C(=O)NCCc2ccccc2)C2CCOCC2)CC1", "activity, negative = inhibition": "-16% (inactive)"},
      {"smiles": "Fc1ccc(NC2CCCN(Cc3ccc(C#Cc4cncnc4)cc3)C2)cc1F", "note": "(configuration not stated)", "outcome": "inactive"},
      {"smiles": "CCN(CCCNC(=O)c1cc2cc3cc(OC)ccc3nc2s1)c1ccccc1", "activity, negative = inhibition": "-5.94% (inactive)"},
      {"smiles": "CC(C)c1csc(CN2CCN(c3ncccc3C#N)CC2)n1", "outcome": "inactive"},
      {"smiles": "CCn1nccc1C(=O)N1CCCC(c2nc(-c3cccnc3)no2)CCNC(=O)CC1", "note": "(configuration not stated)", "activity, negative = inhibition": "6.57% (inactive)"},
      {"smiles": "O=C(c1ccco1)N1CCC2(CC1)CC(N(Cc1ccccc1)C1CC1)CCO2", "note": "(configuration not stated)", "Potency": "4.47 µM (active)"},
      {"smiles": "CN1C(=O)c2cccn2CC1C(=O)N1CCc2ccccc21", "note": "(configuration not stated)", "outcome": "inactive"},
      {"smiles": "Cc1ccc2c(c1)N(CC(=O)NCCCN1CCCCC1)C(=O)c1cccnc1O2", "activity, negative = inhibition": "51.2% (inactive)"},
      {"smiles": "CC(=O)N1CCN(Cc2ccc(C(F)(F)F)c(F)c2)CC(O)C1", "note": "(configuration not stated)", "activity, negative = inhibition": "-0.88% (inactive)"},
      {"smiles": "Oc1ccc(-c2nc(C3CC3)nc3c2CN(Cc2ccc(F)cc2)CC3)cc1", "Potency": "5.62 µM (active)"},
      {"smiles": "COc1cccc(NC(=O)N(Cc2cn(C)c3ccccc23)C2CCCCCC2)c1", "Potency": "6.31 µM (active)"},
      {"smiles": "CCOc1ccccc1C(=O)N[C@@H]1CN(c2ncccn2)C[C@H]1CO", "activity, negative = inhibition": "-15.4% (inactive)"}
    ]}
  ]
}
